4-MU autofl: compounds fluorescent in 4-MU spectral region. 59,000 tested, 11% active. max dye-equivalent concentration, M. compound autofluorescence, 340/450 nm, 4-MU equivalents; stronger effect = higher value; in the data active = max dye-equivalent concentration above about 10 nM; inconclusive = mostly about 1.1 nM to 9.6 nM
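Compounds in 100 mM Tris, pH 8.0, sat 15 min at room temperature before fluorescence was read at 340 nm excitation/450 nm emission; a per-plate six-point 4-MU standard curve converted signals to dye-equivalent concentration at each compound concentration.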
HADH2 inh: inhibitors of human HADH2 dehydrogenase. Potency, µM (series often up to 57.1 µM), usual class: inhibitors. 73,000 tested, 3.4% active. recombinant HADH2, NADH fluorescence, beta-hydroxybutyryl-CoA; note: nearly all actives have a fitted effect of over 60% in size
Target sequence (Q99714 whole entry, looked up, one chain of several): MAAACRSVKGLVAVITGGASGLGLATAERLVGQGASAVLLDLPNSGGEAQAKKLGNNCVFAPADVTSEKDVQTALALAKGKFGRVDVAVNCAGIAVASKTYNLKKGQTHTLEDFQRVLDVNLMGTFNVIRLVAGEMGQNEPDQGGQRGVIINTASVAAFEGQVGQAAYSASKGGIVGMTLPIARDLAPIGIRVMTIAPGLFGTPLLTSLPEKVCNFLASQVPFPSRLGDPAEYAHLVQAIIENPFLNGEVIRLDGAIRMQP
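20 nM HADH2 + cpd, 15 min RT; add 1 mM NAD+/90 uM beta-hydroxybutyryl-CoA; kinetic fluorescence 360/450 nm, 4 min. Tris-HCl pH 9.0, 0.01% Tween-20.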
HSD17B inh: blocks hydroxysteroid 17-beta dehydrogenase activity; Q99714; recombinant HSD17B10, NADH fluorescence kinetic; Potency, µM (titrated, usually from 57.1 µM), usual class: inhibitors; 75,000 tested, 7.6% active; AID 893;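 note: the protocol describes HADH2 (HSD17B10) and not the HSD17B4 of the title; nearly all actives have a fitted effect of over 70% in size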
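Activity followed as NADH fluorescence increase (ex 360, em 450 nm) every 30 seconds for 4 min, using final 90 uM beta-hydroxybutyryl CoA and 1 mM NAD+. Recombinant His-tagged enzyme, 20 nM, pH 9.0 Tris buffer, 15 min compound preincubation.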
CRE-bla Fsk: modulators of forskolin-stimulated CRE signaling in CHO cells | CHO CRE-bla reporter (cAMP response element driving beta-lactamase), forskolin EC10, beta-lactamase ratio | Potency, µM (top dose mostly 38.2 µM), most hits filed as activators | 71,000 tested, 2.5% active | AID 662; active = well fitted activation curve with a large enough effect in the signal ratio, with a control signal flat, not every such curve was filed as active; inconclusive = small, poorly fitted or top-dose-only effect, or effect the other way, or a change in a side signal; the % refers to the signal ratio
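Reporter-gene assay: CHO cells with beta-lactamase behind cAMP responsive elements, co-treated with compound and EC10 NKH 477 for 3 hours at 37 degrees Celsius. Activity came from the 460/530 nm CCF4 emission ratio.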
A350 autofl: compound fluoresces in the Alexa 350 spectral region. Compound autofluorescence, 340/450 nm, Alexa 350 dye-equivalents; stronger effect = higher value. max dye-equivalent concentration, M. 59,000 tested, 11% active; in the data active = max dye-equivalent concentration above about 10 nM; inconclusive = mostly about 1.1 nM to 9.6 nM
AID923: qHTS Assay for Allosteric/Competitive Inhibitors of Caspase-1: Spectroscopic Profiling in AFC Spectral Region; compound fluorescence, AFC spectral region (405/520 nm); Potency, µM (highest dose often 57.5 µM), usual class: activators; 75,000 tested, 1.1% active
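Baseline compound fluorescence (AFC region, 405 nm ex/520 nm em) taken from the intercept of kinetic reads with 50 nM caspase-1 and 5 uM Ac-WEHD-AFC; normalized to an on-plate AFC standard curve; compounds titrated up to 57 uM.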
Each line names hits and unclear results; the compound was inactive in the other large screens. Shown are actives, neighbours in structure and some others; about 14% of the full set was active somewhere. Unless noted, calls come from the whole dose curve; as a rule, active = well fitted curve in the direction sought with a large enough effect; inconclusive = small, poorly fitted or top-dose-only effect, or another doubt; inactive = no such curve, though single readings can be large; an effect the other way counts as inactive or inconclusive.

Cc1ccc(-n2nnc3c(=O)n(CC(=O)N4CCCC4)cnc32)cc1	CRE-bla Fsk inconclusive
CN(C(=O)c1ccncc1)c1ccccc1	A350 autofl 1.95e-07M
N#CCSC1=Nc2ccccc2C2=NC(CCC(=O)N3CCN(c4ccccc4)CC3)C(=O)N12 (configuration not stated)	4-MU autofl 1.2e-08M, HADH2 inh inconclusive, A350 autofl 1.2e-08M
C=C(C)CNCCN	none
CCOc1ccc(-c2nnc(-c3cccs3)o2)cc1OCC	4-MU autofl 1.34e-08M, HSD17B inh 15.8µM, A350 autofl 1.41e-08M
O=C(Nc1ccc2c(c1)OCO2)C1CCCN(c2nc3ccccc3s2)C1 (configuration not stated)	4-MU autofl 1.24e-08M, CRE-bla Fsk inconclusive, A350 autofl 1.46e-08M
COc1ccc(-n2ncc3c(=O)n(CC(=O)OCc4ccccc4)cnc32)cc1	HSD17B inh 4µM
COc1cc(NC(=O)c2nnn(Cc3ccc(SC)cc3)c2N)cc(OC)c1	HADH2 inh 32µM (no result: 4-MU autofl, A350 autofl)
CC(=O)O[C@@H]1C[C@]2(C)[C@H](C[C@@H](O)[C@H]3[C@@]4(C)CC[C@@H](O)[C@@H](C)[C@@H]4CC[C@@]32C)/C1=C(\CCC=C(C)C)C(=O)O	none
COc1cc2c(cc1OC)Cc1cc(OC)c(OC)cc1Cc1cc(OC)c(OC)cc1C2	none (no result: 4-MU autofl, HADH2 inh, CRE-bla Fsk, A350 autofl)
CCOc1ccc2[nH]cc(C(=O)N3CCN(CC)CC3)c(=O)c2c1	4-MU autofl 1.6e-08M, HSD17B inh 25µM, A350 autofl 1.6e-08M
N#Cc1nc(COc2ccccc2F)oc1NCCc1ccccc1	CRE-bla Fsk inconclusive, A350 autofl inconclusive
COc1cc(C2C(C(=O)N3CCOCC3)=C(C)NC3=C2C(=O)CCC3)ccc1OC(C)=O (configuration not stated)	4-MU autofl 4.5e-07M, HADH2 inh inconclusive, HSD17B inh 32µM, A350 autofl 4.6e-07M
Fc1ccc(NCc2cccnc2)cc1	none
N#Cc1ccc(CN2CC[C@@]3(CCCN(C(=O)c4cccc(F)c4)C3)C2)cc1	none
c1cncc(-c2nnc(-c3cccs3)o2)c1	HADH2 inh inconclusive, HSD17B inh 31.6µM
CC1(C)CC(=O)C2=C(C1)NC(=O)CC2c1cc2c(cc1Br)OCO2 (configuration not stated)	none
Cc1c2oc3c(C)ccc(C(=O)N[C@@H]4C(=O)N[C@@H](C(C)C)C(=O)N5CCC[C@@H]5C(=O)N(C)CC(=O)N(C)[C@@H](C(C)C)C(=O)O[C@H]4C)c3nc-2c(C(=O)N[C@@H]2C(=O)N[C@@H](C(C)C)C(=O)N3CCC[C@@H]3C(=O)N(C)CC(=O)N(C)[C@@H](C(C)C)C(=O)O[C@H]2C)c(N)c1=O	CRE-bla Fsk inconclusive (no result: 4-MU autofl, A350 autofl, AID923)
Cc1cc(=O)oc2cc(OCC(=O)NCCCN3CCOCC3)ccc12	HSD17B inh 25.1µM, A350 autofl inconclusive
O=C1CCCC2=C1C(c1ccsc1)CC(=O)N2c1ccccc1 (configuration not stated)	none
O=C(O)c1c[nH]c2c(ccc3[nH]cc(C(=O)O)c(=O)c32)c1=O	4-MU autofl inconclusive, HSD17B inh inconclusive, A350 autofl inconclusive
CC(=O)CCc1oc2ccc(NC(C)=O)cc2c1-c1ccc(C)o1	HSD17B inh 13µM
N=C(N)SCC(=O)O	CRE-bla Fsk inconclusive
CCCS(=O)(=O)N1CCCC(C(=O)N2CCC(Cc3ccccc3)CC2)C1 (configuration not stated)	none
O=C(CCn1nc(-c2ccccc2)c2ccccc2c1=O)N1CCN(c2ccccc2)CC1	CRE-bla Fsk inconclusive
Brc1ccccc1-c1nnc(-c2cccnc2)o1	none
COc1cc(-c2nnc(SCC#CCO)o2)cc(OC)c1OC	CRE-bla Fsk inconclusive
COC(=O)C12CC3(CCC4C5C(C(OCc6ccccc6)C41)C52)OCCO3 (configuration not stated)	none (no result: 4-MU autofl, CRE-bla Fsk, A350 autofl)
COc1ccc(-c2nnc(-c3cccs3)o2)cc1OC	HSD17B inh 31.6µM, CRE-bla Fsk inconclusive (no result: 4-MU autofl, A350 autofl)
O=c1cnc2cnc(Oc3cccc(Cl)c3)nc2n1C[C@H]1CCCO1	none
COc1ccc(N(CC(=O)NC2CCCC2)C(=O)c2ccc(N3CCCCC3)nc2)cc1	4-MU autofl 1.5e-08M, HADH2 inh inconclusive, HSD17B inh 32µM, A350 autofl 1.9e-08M
CC(C)C1N=C2c3ccccc3N=C(SCC#N)N2C1=O (configuration not stated)	4-MU autofl 2e-07M, HADH2 inh 25µM, HSD17B inh 20µM, A350 autofl 1.9e-07M
Cc1nn(-c2ccccn2)c2c1C(c1ccsc1)C1=C(CCCC1=O)N2 (configuration not stated)	4-MU autofl 3.8e-07M, HADH2 inh inconclusive, HSD17B inh 25µM, CRE-bla Fsk 3.2µM, A350 autofl 3.5e-07M
COc1cc(-c2nnc(-c3cccs3)o2)cc(OC)c1OC	4-MU autofl inconclusive, HSD17B inh inconclusive, CRE-bla Fsk 2.51µM, A350 autofl inconclusive
NCCC1([N+](=O)[O-])CCNCC1	none
Cc1c(-n2cc(C(=O)O)c(=O)c3cc(F)c(N4CCCC4)c(F)c32)c(=O)n(-c2ccccc2)n1C	4-MU autofl 1.2e-07M, HADH2 inh inconclusive, CRE-bla Fsk inconclusive, A350 autofl 1.3e-07M
COc1cccc(NC(=O)c2nnn(CCc3ccccc3)c2N)c1	none (no result: 4-MU autofl, A350 autofl)
CCOC(=O)NC(=O)CSc1nc(C)cc(C(F)(F)F)c1C#N	none
CCOc1ccc(Nc2oc(-c3cccs3)nc2C#N)cc1	4-MU autofl 1.24e-07M, HADH2 inh inconclusive, CRE-bla Fsk 12.6µM, A350 autofl 7.93e-08M
Cc1ccc(-c2cc(C(F)F)nc(NCc3cccnc3)n2)cc1	4-MU autofl 3.1e-08M, HSD17B inh 25µM, CRE-bla Fsk inconclusive, A350 autofl 3.3e-08M
O=C(Nc1ccccc1)c1ccc(Cc2nc3ccccc3[nH]2)cc1	none (no result: 4-MU autofl, CRE-bla Fsk, A350 autofl)
c1csc(-c2nnc(-c3ccc(N4CCOCC4)cc3)o2)c1	4-MU autofl 1.51e-07M, HADH2 inh inconclusive, HSD17B inh 31.6µM, A350 autofl 1.34e-07M
Cc1ccc(-c2cc(C(F)F)nc(NCC3CCCO3)n2)cc1 (configuration not stated)	4-MU autofl 2.3e-08M, HSD17B inh inconclusive, CRE-bla Fsk inconclusive, A350 autofl 2.5e-08M
Nc1ccccc1S[C@@H](C[N+](=O)[O-])c1ccc2c(c1)OCO2	HADH2 inh inconclusive, HSD17B inh inconclusive
C=Cc1c(C)c2cc3[nH]c(cc4nc(cc5nc(cc1[nH]2)C(C)=C5CCC(=O)O)C(CCC(=O)O)=C4C)c(C)c3C=C	HADH2 inh 13µM, HSD17B inh inconclusive
CCCc1ccc(Oc2cn[nH]c2-c2ccc(O)c(C)c2O)cc1	HADH2 inh 13µM, CRE-bla Fsk inconclusive
COc1ccc(C2C(C(=O)N3CCOCC3)=C(C)NC3=C2C(=O)CC(C)(C)C3)cc1O (configuration not stated)	4-MU autofl 9.4e-08M, A350 autofl 1e-07M
N#Cc1nc(COc2ccccc2Cl)oc1NCc1ccc(F)cc1	4-MU autofl 1.39e-07M, A350 autofl 1.46e-07M (no result: HADH2 inh, HSD17B inh, CRE-bla Fsk, AID923)
COc1cc(OC)c(C2C(C(=O)N3CCOCC3)=C(C)NC3=C2C(=O)CC(C)(C)C3)cc1OC (configuration not stated)	4-MU autofl inconclusive, A350 autofl 1e-08M
N#Cc1c(-c2cccs2)cc(-c2ccccn2)nc1N	none
N#Cc1c(-c2cccs2)cc(-c2cccnc2)nc1N	4-MU autofl 1.34e-06M, HADH2 inh 12.6µM, HSD17B inh 31.6µM, CRE-bla Fsk 3.98µM, A350 autofl 1.45e-06M
COc1ccc(Cc2nc(-c3cccs3)no2)cc1OC	CRE-bla Fsk 3.98µM (no result: 4-MU autofl, A350 autofl)
CCC(/C=C/C(C)C1CCC2C3CC=C4CC(O)CC[C@@]4(C)C3CC[C@@]12C)C(C)C (some centres not stated)	none (no result: 4-MU autofl, HADH2 inh, CRE-bla Fsk, A350 autofl)

Source: PubChem BioAssay
